Screening results from PubChem.
Compounds with a hit are over-represented: about 1.5% of the library has one in this group of screens.
Sa RN4220 lethal: S. aureus RN4220 growth inhibition. AID 1259311. 330,000 tested, 0.33% active. inhibition, % (test concentration not listed). OD600, 16 h; in the data active = inhibition above about 85%;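 also: plate controls were untreated cells for no effect and reference antibiotic for full effect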
CCHF vOTU inh-1: CCHFV vOTU protease inhibition; Pep-AMC fluorescence; inhibition, % at 11.5 µM; AID 651958; 370,000 tested, 0.55% active; also: 0% = vehicle wells with enzyme and 100% = no enzyme wells
SSB-PriA inh: K. pneumoniae PriA-SSBct interaction inhibition | AID 1272365 | inhibition, % at 33 µM | 430,000 tested, 0.6% active | AlphaScreen SSBct-PriA binding, biotinylated peptide; in the data active = inhibition mostly above about 37%, no sharp cut-off; inactive = mostly below about 20%;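 also: plate controls were negative control peptide for no effect and reference peptide for full effect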
DUSP3 inh: inhibitors of human VHR1 phosphatase (DUSP3) | P51452 | 290,000 tested, 0.52% active | inhibition, % at 13.3 µM | recombinant VHR phosphatase, pNPP absorbance; in the data active = inhibition above about 50%
Target sequence (P51452 whole entry, looked up): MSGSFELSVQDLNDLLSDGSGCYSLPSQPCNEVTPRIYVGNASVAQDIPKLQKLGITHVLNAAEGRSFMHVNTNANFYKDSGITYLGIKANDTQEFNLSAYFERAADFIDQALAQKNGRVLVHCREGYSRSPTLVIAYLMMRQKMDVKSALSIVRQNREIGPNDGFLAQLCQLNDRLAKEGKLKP
Sa ugtP lethal: compounds lethal to S. aureus RN4220 ugtP deletion mutant; OD600 growth, 16 h; growth inhibition, % (test concentration not listed); 330,000 tested, 0.54% active; AID 1259309; in the data active = growth inhibition above about 68%;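 also: plate controls were untreated wells for no effect and antibiotic for full effect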
CCHF vOTU inh-2: confirmation of CCHF virus vOTU protease inhibitors; shares compounds with CCHF vOTU inh-1; AID 686976; 1,900 tested, 17% active; Recombinant CCHFV vOTU, Pep-AMC fluorescence; inhibition, % at 11.5 µM
Numbers without * were called inactive. Rule as the data show it, unless noted: active = inhibition above about 30%; inactive = the rest.

Screening CCOC(=O)CSc1nc(-c2ccc(OC)cc2)ns1 returned Sa RN4220 lethal 13.7, CCHF vOTU inh-1 33.3*, SSB-PriA inh -36.4, DUSP3 inh 1.8, Sa ugtP lethal 12.4 and CCHF vOTU inh-2 0.0.
For CC(C)NC(=O)Cn1cccc(-c2nc(-c3cnccn3)no2)c1=O the results were SSB-PriA inh -19.0.
For O=C(CN1C(=O)COc2ccccc21)NCC1CCCO1 (stereo not given) the results were Sa RN4220 lethal 5.2, CCHF vOTU inh-1 -0.4, SSB-PriA inh -4.2, DUSP3 inh 1.8 and Sa ugtP lethal 15.1.
CN(c1ccccc1)c1ccc(/C=C(/CCC(=O)O)c2nc3ccccc3s2)cc1[N+](=O)[O-] was read as Sa RN4220 lethal 9.8, CCHF vOTU inh-1 31.7*, SSB-PriA inh -4.4, Sa ugtP lethal -6.5 and CCHF vOTU inh-2 26.2.
Screening Cc1cccc2c1[nH]c1nc(N/N=C\c3ccco3)nnc12 returned CCHF vOTU inh-1 37.5*, DUSP3 inh 3.6 and CCHF vOTU inh-2 1.0.
For Cc1cc(C)cc(NC(=O)CCSc2ccc(F)cc2)c1 the results were SSB-PriA inh -38.0.
Screening Cc1cc(C)c(C)c(OCC(=O)NCC2CCCO2)c1 (stereo not given) returned Sa RN4220 lethal 2.8, CCHF vOTU inh-1 33.1*, SSB-PriA inh -13.5, DUSP3 inh -14.8, Sa ugtP lethal 2.2 and CCHF vOTU inh-2 -13.7.
For CC(=O)N(C)c1ccc(N=Cc2cc3c(cc2[N+](=O)[O-])OCO3)cc1 the results were Sa RN4220 lethal 0.9, CCHF vOTU inh-1 34.4*, SSB-PriA inh 14.9, Sa ugtP lethal 6.1 and CCHF vOTU inh-2 31.2*.
Screening Cn1cc(-c2ccco2)nc1CCNC(=O)C(C)(C)Oc1ccc(Cl)cc1 returned SSB-PriA inh 10.0.
`CC(C)(C)S(=O)N1Cc2cc(C(=O)N3CCc4ccccc4C3)nc(-c3cccc(-c4cccnc4)c3)c2[C@@H]1CCO` (stereo not given in full) gave CCHF vOTU inh-1 37.4* and CCHF vOTU inh-2 9.1.
Screening Nc1ccc2c(O)cc(S(=O)(=O)O)cc2c1 returned Sa RN4220 lethal 3.4, CCHF vOTU inh-1 52.2*, SSB-PriA inh 6.8, Sa ugtP lethal 3.3 and CCHF vOTU inh-2 -40.2.
Screening CCN(CC)c1ccc(NC(=O)CN2CCCN(Cc3ccccc3Cl)S2(=O)=O)c(C)c1 returned SSB-PriA inh 30.0.
O=c1c2cc(-c3ccccc3)sc2nc2n1N=C(c1ccccc1)CS2 was read as Sa RN4220 lethal -0.5, CCHF vOTU inh-1 4.5, SSB-PriA inh 3.8, DUSP3 inh 8.7 and Sa ugtP lethal -21.4.
COc1ccc(F)cc1S(=O)(=O)NCCCn1ncccc1=O was read as SSB-PriA inh -12.0.
`O=c1ccc(-c2cccs2)nn1CCCNS(=O)(=O)c1cccnc1` gave SSB-PriA inh -13.0.
Screening COc1ccc(N)c2c1OCCC2=O returned Sa RN4220 lethal -4.7, CCHF vOTU inh-1 57.3*, SSB-PriA inh 3.1, DUSP3 inh -2.9, Sa ugtP lethal 3.4 and CCHF vOTU inh-2 -12.9.
`CC(O)(CNC(=O)c1c(F)cccc1Cl)c1cc2ccccc2s1` (stereo not given) gave SSB-PriA inh -9.0.
For CSc1ccc(/C=C(/NC(=O)c2ccco2)C(=O)N2CCOCC2)cc1 the results were Sa RN4220 lethal 4.2, CCHF vOTU inh-1 30.0*, SSB-PriA inh -13.2, DUSP3 inh 17.9, Sa ugtP lethal 12.4 and CCHF vOTU inh-2 -14.7.
For CCSc1nc(-c2ccccc2)cc(=O)[nH]1 the results were Sa RN4220 lethal 4.0, CCHF vOTU inh-1 30.8*, SSB-PriA inh -16.9, Sa ugtP lethal -1.5 and CCHF vOTU inh-2 -11.8.
COc1cc(-c2ccc(Nc3ccccc3C(=O)O)c(OC)c2)ccc1Nc1ccccc1C(=O)O was read as Sa RN4220 lethal 26.5, CCHF vOTU inh-1 50.8*, SSB-PriA inh 34.2, DUSP3 inh 17.5, Sa ugtP lethal 54.9 and CCHF vOTU inh-2 39.2*.
COc1ccc(-n2nnc3c(=O)n(CC#N)cnc32)cc1OC was read as SSB-PriA inh -5.0.
CCOc1cccc2sc(N(CCn3nc(C)cc3C)C(=O)c3cc(C)on3)nc12 was read as SSB-PriA inh -3.0.
`O=C(COC(=O)Cc1ccc(Cl)cc1Cl)NC1CC1` gave Sa RN4220 lethal 6.4, CCHF vOTU inh-1 31.9*, SSB-PriA inh 0.4, Sa ugtP lethal -0.4 and CCHF vOTU inh-2 -10.9.
